Assay outcomes as filed in PubChem BioAssay.
The list is not random: actives were taken first. Their share in the collection is about 27%.
CYP2C19 act = cytochrome P450 2C19 (human) activation. P33261. 96,000 tested, under 10 active. AID 1025. recombinant CYP2C19, luciferin-H EGE luminescence; active compounds read high; 0 = fully inhibited enzyme, 1 = untreated enzyme. activation factor at 5 µM;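 active = activation factor of at least 2 at 5 µM in the primary screen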;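 note: 0 = wells with 2.5 mM tranylcypromine and 1 = vehicle-only wells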
Target sequence (P33261 whole entry, looked up): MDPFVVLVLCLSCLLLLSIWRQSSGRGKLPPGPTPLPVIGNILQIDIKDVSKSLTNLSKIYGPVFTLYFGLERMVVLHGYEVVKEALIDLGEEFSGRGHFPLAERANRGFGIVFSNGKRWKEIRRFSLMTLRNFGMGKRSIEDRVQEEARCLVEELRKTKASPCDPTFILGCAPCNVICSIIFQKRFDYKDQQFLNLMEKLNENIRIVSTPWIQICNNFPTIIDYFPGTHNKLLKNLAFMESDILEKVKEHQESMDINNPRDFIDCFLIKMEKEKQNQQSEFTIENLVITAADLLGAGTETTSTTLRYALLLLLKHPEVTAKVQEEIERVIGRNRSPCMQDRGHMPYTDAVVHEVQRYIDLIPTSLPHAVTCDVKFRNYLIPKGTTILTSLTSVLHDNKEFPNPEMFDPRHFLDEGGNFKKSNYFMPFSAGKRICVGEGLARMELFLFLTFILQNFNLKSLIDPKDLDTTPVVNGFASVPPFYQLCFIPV
CYP2C9 inh = inhibitors of human CYP2C9; inhibition, % at 5 µM; hit rate 20% among 96,000; CYP2C9 Supersomes, luciferin-H conversion, luminescence; P11712; AID 777;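 active = blocking of liver enzyme CYP2C9 beyond about 50% at 5 µM, limit read from the data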
Cav3 T inh = blocks human Cav3.2 T-type calcium channel. B-score at 10 µM. Cav3.2-expressing cells, Fluo-4 calcium fluorescence FDSS; active compounds read low. O95180. AID 449739. hit rate 4% among 100,000;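 active = single-dose well whose peak fluorescence ratio is a statistical outlier from its plate by either plate-standardised score or position-corrected B-score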
CYP2C19 inh = blocks human cytochrome P450 2C19. P33261. CYP2C19 Supersomes, luciferin-H EGE luminescence, 30 min. inhibition, % at 5 µM. hit rate 21% among 96,000. AID 778;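 active = CYP2C19 inhibition above a set limit at 5 µM in the primary screen, cut at about 50% in these data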;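 note: plate controls were negative control wells for no effect and 2.5 mM tranylcypromine positive control for full effect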
CYP2C9 act = increases human cytochrome P450 2C9 activity; recombinant CYP2C9, luciferin-H conversion, luminescence; active compounds read high; factor 1 = untreated enzyme, 0 = blocked; hit rate 1.4% among 96,000; activation factor at 5 µM;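 active = activation factor of 2 or more for CYP2C9 at a 5 µM dose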;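 note: 0 = sulfaphenazole-blocked wells and 1 = vehicle-only wells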
An asterisk follows results filed as active; x = not tested or not shown.

SMILES	CYP2C19 act	CYP2C9 inh	Cav3 T inh	CYP2C19 inh	CYP2C9 act
CCOC(CNC(=O)c1ccc2c(c1)nc(C)n2-c1cccc(F)c1)OCC	x	x	0.45	x	x
CCc1ccccc1NC1c2ccccc2C(=O)N1Cc1ccco1 (stereo not drawn)	1	15.0	-4.03	-0.5	0.8
CC(C)CNC(=O)c1cccc(NC(=O)c2ccco2)c1	1	6.4	0.389	-3.5	0.9
COCCNS(=O)(=O)c1cc(OC)c(Cl)cc1Cl	0.3	-55.2	-1.09	68.3*	1.6
CCCOC(=O)c1c(N)sc2c1CCC2	0.6	50.0*	0.316	42.7	0.5
O=C(CSc1nc2ccccc2o1)c1ccccc1	x	x	0.0876	x	x
CC1CC(=O)Nc2ccccc2N1S(=O)(=O)c1ccc(Br)cc1 (stereo not drawn)	0.9	-7.8	-0.0766	9.8	1.1
COc1ccc(N2CCCn3c2nc2c3c(=O)n(Cc3ccccc3F)c(=O)n2C)c(OC)c1	0.8	26.9	-0.909	21.9	0.7
CSC1=NCCN1C(=O)COc1ccc2ccccc2c1	0.1	32.0	-1.94	88.4*	0.7
Cn1c(=O)c2c(nc(N3CCCCCC3)n2CC(O)COc2ccccc2)n(C)c1=O (stereo not drawn)	0.9	28.2	-1.54	6.8	0.7
Cc1noc(C)c1COc1cccc(C(=O)NCc2cccc(Cl)c2)c1	0.6	51.5*	-2.95	41.9	0.5
Cc1c(C(=O)c2ccc(Cl)c(Cl)c2)cnc2cc3c(cc12)OCO3	x	x	-0.63	x	x
O=C(c1cccs1)n1cc(C(=S)N2CCOCC2)c2ccccc21	0.3	11.8	-3.52	67.7*	0.9
Oc1ccc(Br)cc1-c1nc2cnccn2c1NC1CCCCC1	0.2	90.8*	0.0203	76.9*	0.1
COC(=O)c1ccc(NC(=O)CCN2CCN(Cc3ccccc3)CC2)cc1	x	x	-0.076	x	x
CCC(C)(C)n1nnnc1C(c1cccnc1)N1CCN(c2cccc(C(F)(F)F)c2)CC1 (stereo not drawn)	0.2	57.9*	-5.1*	80.5*	0.4
Cc1cccc(OCCCC(=O)Nc2ccccc2C(F)(F)F)c1	0.7	3.7	-2.01	34.5	1
COc1ccccc1C(=O)NCCn1cc(SCC(=O)Nc2cc(C)on2)c2ccccc21	x	x	-1.1	x	x
Cc1nc2ccc(S(=O)(=O)N(C)CC(=O)N3CCc4ccccc43)cc2s1	0.8	-33.4	0.24	19.6	1.3
O=C(NNC(=O)c1ccccc1Br)c1cccc(Cl)c1	0.9	-206.5	1.16	8.5	3.1*
CCOC(=O)C1=C(c2ccccc2)N=C2SCC(=O)N2C1c1cccc(OC)c1 (stereo not drawn)	0.1	54.2*	-1.47	87.1*	0.5
COC(=O)c1[nH]cnc1C(=O)c1ccccc1	1	-9.4	0.457	-2.1	1.1
COc1ccccc1N1CCN(C(=O)c2ccc(NC(C)=O)cc2)CC1	1	-4.2	x	-4.9	1
Cc1cc(C)n(CCCNCC(O)c2ccccc2)n1 (stereo not drawn)	0.9	4.8	-0.0361	7.5	1
C/C(=N\NS(=O)(=O)c1ccc(Cl)c([N+](=O)[O-])c1)c1cc2ccccc2o1	0	99.8*	-4.45	96.8*	0
SMILES	CYP2C19 act	CYP2C9 inh	Cav3 T inh	CYP2C19 inh	CYP2C9 act
CCOC(=O)CSc1nnc(Cc2ccccc2)n1CC1CCCO1 (stereo not drawn)	0.9	-5.0	0.496	14.3	1.1
CSCC[C@H](NC(=O)OC(C)(C)C)c1nnc(SCC(=O)Nc2c(C)cccc2C)o1	0.9	57.6*	0.0316	7.7	0.4
O=C(Nc1cccc(-c2cn3cccnc3n2)c1)c1ccco1	0.9	23.0	-0.204	5.5	0.8
CCOC(=O)c1c(-c2ccccc2)oc2ccc(OC)cc12	0.5	65.0*	0.387	51.5*	0.3
CCOc1cc(CNc2ncc(-c3ccc(OC)cc3)n2C)ccc1O	0.4	47.2	0.871	59.4*	0.5
CCN1C(=O)[C@@H]2[C@H](C1=O)[C@@H]1C[C@H]3C(=O)N(CC)C(=O)[C@H]3[C@@H]3C1=C(C(=O)N1C(=O)OC(=NCC4CC4)[C@]31C)[C@@H]2C	x	x	0.612	x	x
CCCCSc1ccc(NC(=O)c2cccnc2)cc1	0.8	49.3	-1.23	22.8	0.5
CCc1c(C)nc(N)n2c(SCC(=O)Nc3ccccc3)nnc12	0.9	18.1	-1.27	13.6	0.8
COc1cccc(NC(=O)CSc2nc3c(c(=O)n2C)SC(C)C3)c1 (stereo not drawn)	0.1	75.4*	1.15	93.2*	0.2
O=C(NC12CC3CC(CC(C3)C1)C2)N1CCC(n2nnc3ccccc32)CC1	0.2	6.1	-0.188	78.3*	0.9
CCOc1ccc2nc(NC3=NC(C)(C)C=C(C)N3)nc(C)c2c1	0.5	72.5*	-1.18	49.1	0.3
CCn1cc(CNC(=O)c2cc(Cl)ccc2OC)c(C)n1	0.5	-64.4	0.221	46.7	1.6
CN(C1CCS(=O)(=O)C1)S(=O)C12CC3CC(CC(C3)C1)C2 (stereo not drawn)	x	x	0.565	x	x
Cc1nccn1CC(O)COc1ccccc1 (stereo not drawn)	x	x	0.0851	x	x
Cc1sc(NC(=O)CSc2nnc(C)c(=O)[nH]2)c(C#N)c1C	0.9	97.4*	-0.771	11.5	0
CCC1CCC(NC2CCCCNC2=O)CC1 (stereo not drawn)	1.1	-13.5	0.202	-6.6	1.1
Cc1cc(Nc2nc3ccccc3[nH]c2=O)n(-c2ccccc2)n1	0.9	63.6*	0.454	13.9	0.4
O=C(Nc1nnc(SCc2ccccc2Cl)s1)C1COc2ccccc2O1 (stereo not drawn)	0.9	54.7*	-1.17	10.1	0.5
CCn1c(C(=O)N2CCC(C(=O)NCc3ccc4c(c3)OCO4)CC2)cc2sccc21	1	17.2	-5.91*	-0.9	0.8
N#CC(C(=O)C12CC3CC(CC(C3)C1)C2)c1nc2ccccc2[nH]1 (stereo not drawn)	0.7	61.7*	0.181	33.2	0.4
CCN(CC)CCNC(=O)CS(=O)Cc1nc(-c2ccccc2Cl)oc1C (stereo not drawn)	0.9	17.5	-0.0947	6.5	0.8
Cn1c(=O)n(C)c2cc(NS(C)(=O)=O)ccc21	1	10.1	0.617	3.8	0.9
O=C(Nc1cccc(C(F)(F)F)c1)C1CCCCC1	0.1	68.7*	0.324	86.8*	0.3
COc1cccc(-c2nc(CS(=O)(=O)CC(=O)N3CCc4ccccc4C3)c(C)o2)c1	1	45.2	-4.85*	0.8	0.5
O=C(CSc1cccc(C(F)(F)F)c1)N1CCN(S(=O)(=O)c2ccccc2)CC1	0.4	10.0	-1.59	59.3*	0.9
SMILES	CYP2C19 act	CYP2C9 inh	Cav3 T inh	CYP2C19 inh	CYP2C9 act
CC(C)N(Cc1nc(-c2ccccc2)no1)C(=O)COc1ccccc1	0.1	64.2*	-1.94	88.9*	0.4
O=C(Oc1cccc(NC(=O)c2ccco2)c1)c1cccc(S(=O)(=O)N2CCCCC2)c1	1.2	4.2	-1.49	-17.4	1
CCCCOc1ccccc1NC(=O)c1ccco1	0.5	0.2	-4.46*	52.0*	1
C=CCOc1ccc2cccc(/C=N/NC(=O)c3cc4cc([N+](=O)[O-])ccc4s3)c2c1	0.9	42.9	-1.31	9.4	0.6
O=C(Nc1ccc2c(c1)OCCO2)C1CCCN(S(=O)(=O)c2cccs2)C1 (stereo not drawn)	0.6	46.6	-0.0935	41.5	0.5
COCn1c(-c2cccc(Br)c2)nc2ccccc21	0.1	68.7*	-0.381	85.6*	0.3
CCOCc1cc(C)[nH]c(=O)c1C#N	1	3.5	x	4.9	1
C[C@@H](C(=O)N1CCN(C(=O)OC(C)(C)C)CC1)n1cc(-c2cn([C@@H](C)C(=O)N3CCN(C(=O)OC(C)(C)C)CC3)nn2)nn1	x	x	-0.0532	x	x
